# Data: the antibiotic and cytotoxicity screens of Wong et al. (2023)
# About 500 (1.3%) of roughly 39,000 compounds were called active. Only a selection was taken, and actives are over-represented in it overall.
# System: S. aureus RN4220
# Test: growth inhibition call (relative growth <= 0.2)
# Settings: 50 µM
row,SMILES,growth inhibition call
1,C[C@@H]1CN([C@@H](C)CO)C(=O)c2cc(NS(C)(=O)=O)ccc2O[C@@H]1CN(C)C(=O)Nc1ccc2c(c1)OCO2,inactive
2,CC=CC1=C(C(=O)O)N2C(=O)C(NC(=O)C(N)c3ccc(O)cc3)C2SC1 (stereo unspecified),inactive
3,O=C(NCc1ccc(Oc2ccccc2)cc1)c1nc(-c2cc(Br)c(O)c(Br)c2)no1,active
4,N[C@@H](C(=O)N[C@@H]1C(=O)N2C(C(=O)O)=C(Cl)CS[C@H]12)c1ccccc1,active
5,C[C@@H]1CN([C@H](C)CO)S(=O)(=O)c2ccc(C#C[C@@H](C)O)cc2O[C@@H]1CN(C)C(=O)c1ccncc1,inactive
6,COc1ccc(NC(=O)N(C)C[C@H]2OCCCC[C@H](C)Oc3ccc(NS(=O)(=O)c4ccc(C)cc4)cc3C(=O)N([C@@H](C)CO)C[C@@H]2C)cc1,inactive
7,C[C@@H]1CN([C@H](C)CO)C(=O)c2cc(NC(=O)Nc3cccc4ccccc34)ccc2O[C@@H]1CN(C)Cc1ccccc1,inactive
8,CN(C)C(=O)c1ccc(-c2cccc(-c3nc(C(=O)NC4CCCC4)cc4c3[C@@H](CCO)N([S@](=O)C(C)(C)C)C4)c2)cc1,inactive
9,COc1ccc2c3c(n(c2c1)C)[C@@H](CO)N(Cc1ccccc1F)C[C@]13CN(C1)C(=O)C1CCOCC1,inactive
10,COc1ccc2c(c(Br)c(C(=O)O)n2CCCOc2cccc3ccccc23)c1-c1ccccc1C,active
11,Cc1ccc(Cl)c(Nc2ccccc2C(=O)[O-])c1Cl.[Na+],inactive
12,N[C@@H]1[C@H]2CN(c3nc4c(cc3F)c(=O)c(C(=O)O)cn4-c3ccc(F)cc3F)C[C@@H]12,active
13,COCC#Cc1ccc([C@H]2[C@H]3CN(C(=O)c4ccncc4)CC(=O)N3[C@H]2CO)cc1,inactive
14,COc1ccc(C(C)C(=O)c2ccc(O)cc2O)cc1 (stereo unspecified),active
15,C[C@H](CO)N1C[C@H](C)[C@@H](CN(C)C(=O)CCN2CCCCC2)Oc2ncc(C#CCN(C)C)cc2C1=O,inactive
16,COc1ccc(S(=O)(=O)Nc2ccc3c(c2)C(=O)N([C@H](C)CO)C[C@H](C)[C@H](CN(C)C(=O)Nc2c(C)noc2C)O3)cc1,inactive
17,COc1ccc(CNC(=O)C[C@H]2CC[C@@H]3[C@@H](COc4ccc(NC(=O)C(C)C)cc4C(=O)N3C)O2)cc1,inactive
18,CN1CCN(C(=O)C[C@H]2C[C@H]3c4cc(NC(=O)c5ccc6c(c5)OCO6)ccc4O[C@H]3[C@H](CO)O2)CC1,inactive
19,CCn1cc(C(=O)O)c(=O)c2cc(F)c(N3CCN(C(=S)Nc4cc(C(F)(F)F)ccc4Cl)CC3)cc21,inactive
20,C[C@@H]1CN([C@H](C)CO)C(=O)c2ccccc2-c2ccccc2CO[C@@H]1CN(C)Cc1ccccc1C(F)(F)F,inactive
21,CO[C@H]1CN(C)C(=O)c2ccc(NS(=O)(=O)c3ccccc3C)cc2OC[C@@H](C)N(S(C)(=O)=O)C[C@@H]1C,inactive
22,CCc1nc2ccc(C(=O)N3CCN(S(=O)(=O)CC)CC3)cn2c1N(C)Cc1ccc(Cl)cc1,inactive
23,COc1ccc(CN(C)C[C@@H]2OCCCC[C@H](C)Oc3ccc(NS(=O)(=O)c4cccs4)cc3C(=O)N([C@@H](C)CO)C[C@H]2C)cc1,inactive
24,C[C@@H]1CN([C@H](C)CO)S(=O)(=O)c2ccc(C#CCN(C)C)cc2O[C@@H]1CN(C)Cc1ccccn1,inactive

row,SMILES,growth inhibition call
1,C[C@H]1CCCC[C@]12NC(=O)NC2=O,inactive
2,C=CC[C@@H](CC(=O)N[C@H](CO)Cc1ccccc1)C(=O)N[C@H](C)COC(=O)[C@@H](CC=C)CC(=O)OC(C)(C)C,inactive
3,C[C@@H]1CN([C@@H](C)CO)S(=O)(=O)c2ccc(C#CCN(C)C)cc2O[C@@H]1CN(C)C(=O)C1CCCCC1,inactive
4,CO[C@@H]1CN(C)C(=O)c2ccc(NC(=O)Nc3ccc(F)cc3)cc2OC[C@@H](C)N(C(=O)c2ccc(F)cc2)C[C@H]1C,inactive
5,C[C@H](CO)N1C[C@H](C)[C@@H](CN(C)C(=O)Nc2ccc(C(F)(F)F)cc2)Oc2c(NS(C)(=O)=O)cccc2C1=O,inactive
6,C[C@@H]1CN([C@H](C)CO)C(=O)c2cccc(NC(=O)NC3CCCCC3)c2O[C@H]1CN(C)C(=O)Nc1ccc(C(F)(F)F)cc1,inactive
7,CCc1nc2ccc(C(=O)NCCN3CCNC3=O)cn2c1N(CC)Cc1cccc(Br)c1,inactive
8,O=C(Nc1cc(Cl)ccc1Cl)c1cc(Br)ccc1NS(=O)(=O)c1ccc(Cl)c([N+](=O)[O-])c1,active
9,O=C(C[C@H]1CC[C@H]2[C@@H](COC[C@@H](O)CN2C(=O)Nc2cccc(Cl)c2)O1)NCCCN1CCOCC1,inactive
10,COC1C=COC2(C)Oc3c(C)c(O)c4c(O)c(c5c(nc6cc(C)ccn65)c4c3C2=O)NC(=O)C(C)=CC=CC(C)C(O)C(C)C(O)C(C)C(OC(C)=O)C1C (stereo unspecified),active
11,C[C@@H]1CN([C@H](C)CO)C(=O)c2cccc(NC(=O)Nc3ccc(C(F)(F)F)cc3)c2O[C@@H]1CN(C)Cc1ccc(Oc2ccccc2)cc1,inactive
12,C=C1C[C@@]23CC[C@@H]4[C@@](C)(CCC[C@@]4(C)C(=O)OC)[C@H]2CC[C@@H]1C3,inactive
13,Cc1ccc(-c2c[nH]c(=S)[nH]2)cc1,inactive
14,CCOc1ccc2ccccc2c1C(=O)NC1C(=O)N2C1SC(C)(C)C2C(=O)[O-].[Na+] (stereo unspecified),active
15,C[C@H]1CCCCO[C@H](CN(C)C)[C@@H](C)CN([C@@H](C)CO)C(=O)c2cc(NC(=O)CCCN(C)C)ccc2O1,inactive
16,N[C@@H]1CC[C@@H](c2ccc(Cl)c(Cl)c2)c2ccccc21,active
17,C=CC1=C(C(=O)O)N2C(=O)C(NC(=O)C(=NO)c3csc(N)n3)C2SC1 (stereo unspecified),active
18,COc1ccc2c3c([nH]c2c1)[C@@H](CO)N(C[C@]13CCN(CC1)CC1CCCCC1)C(=O)Nc1cccc(c1)F,active
19,O=C(C[C@@H]1CC[C@H]2NC[C@@H](O)COC[C@@H]2O1)NCCN1CCCC1,inactive
20,CCCNC(=O)C[C@H]1CC[C@H]2[C@@H](COc3ccc(NC(=O)c4ccc5c(c4)OCO5)cc3C(=O)N2C)O1,inactive
21,COc1ccc(NC(=O)Nc2ccc3c(c2)C(=O)N([C@@H](C)CO)C[C@@H](C)[C@H](CN(C)Cc2ccncc2)OCCCC[C@@H](C)O3)cc1,inactive
22,CCn1c(Cl)nc2c1c(=O)n(C)c(=O)n2C,inactive
23,C[C@H]1CN([C@@H](C)CO)C(=O)c2cccc(NC(=O)c3cnccn3)c2O[C@H]1CN(C)Cc1ccc(C(=O)O)cc1,inactive
24,O=C(/C=C/c1cccc(-c2cn(-c3cccc(C(=O)N4CCC5(CC4)C(=O)NCN5c4ccccc4)c3)nn2)c1)NO,inactive

row,SMILES,growth inhibition call
1,C[n+]1ccn(C[C@@]2(C)[C@H](C(=O)O)N3C(=O)C[C@H]3S2(=O)=O)n1,active
2,COCC1=C(C(=O)OC(C)OC(=O)OC(C)C)N2C(=O)C(NC(=O)C(=NOC)c3csc(N)n3)C2SC1 (stereo unspecified),inactive
3,COc1ccc(S(=O)(=O)N(C)C[C@@H]2Oc3ccc(NC(=O)C4CC4)cc3CC(=O)N([C@@H](C)CO)C[C@H]2C)cc1,inactive
4,CCCCCCCCCC(=O)N[C@@H](Cc1c[nH]c2ccccc12)C(=O)N[C@H](CC(N)=O)C(=O)N[C@@H](CC(=O)O)C(=O)N[C@@H]1C(=O)NCC(=O)N[C@@H](CCCN)C(=O)N[C@@H](CC(=O)O)C(=O)N[C@H](C)C(=O)N[C@@H](CC(=O)O)C(=O)NCC(=O)N[C@H](CO)C(=O)N[C@@H]([C@H](C)CC(=O)O)C(=O)N[C@@H](CC(=O)c2ccccc2N)C(=O)O[C@@H]1C,active
5,Cc1ccc(S(=O)(=O)O)cc1.NC1CCN(c2nc3c(cc2F)c(=O)c(C(=O)O)cn3-c2ccc(F)cc2F)C1.O (stereo unspecified),inactive
6,Cc1ccc(S(=O)(=O)Nc2ccc3c(c2)C(=O)N(C)[C@H]2CC[C@@H](CC(=O)NCCc4ccncc4)O[C@H]2CO3)cc1,inactive
7,Cc1n[nH]c(=S)[nH]c1=O,inactive
8,Cc1cnccc1CN1C[C@H](C(=O)O)CC1=O,inactive
9,C[C@@H]1CN([C@@H](C)CO)C(=O)c2cc(NC(=O)NC3CCCCC3)ccc2O[C@@H]1CN(C)Cc1ccc(Oc2ccccc2)cc1,inactive
10,CC(/C=C/C(=O)NO)=C\c1ccccc1OCc1cn(-c2cccc(N(S(=O)(=O)c3ccc(C)cc3)S(=O)(=O)c3ccc(C)cc3)c2)nn1,inactive
11,O=C(C[C@H]1C[C@@H]2c3cc(NC(=O)NC4CCCC4)ccc3O[C@@H]2[C@H](CO)O1)NCCN1CCCCC1,inactive
12,C[C@H](CO)N1C[C@H](C)[C@H](CN(C)C(=O)Nc2ccc(C(F)(F)F)cc2)Oc2c(NC(=O)Nc3ccccc3)cccc2C1=O,inactive
13,Cc1noc(C)c1NC(=O)N(C)C[C@@H]1OCCCC[C@@H](C)Oc2ccc(NC(=O)c3ccccc3)cc2C(=O)N([C@H](C)CO)C[C@@H]1C,inactive
14,CC[C@@]1(O)C[C@H](O[C@H]2C[C@H](N(C)C)[C@H](O[C@H]3C[C@H](O)[C@H](O[C@H]4CCC(=O)[C@H](C)O4)[C@H](C)O3)[C@H](C)O2)c2c(cc3c(c2O)C(=O)c2c(O)cccc2C3=O)[C@H]1C(=O)OC,inactive
15,Cc1noc(C)c1NC(=O)Nc1ccc2c(c1)C(=O)N([C@@H](C)CO)C[C@@H](C)[C@@H](CN(C)C(=O)Nc1ccccc1)OCCCC[C@@H](C)O2,inactive
16,CCS(=O)(=O)N1C[C@]2(CN(C2)S(=O)(=O)c2cn(cn2)C)c2c([nH]c3cc(ccc23)OC)[C@H]1CO,inactive
17,Cn1cncc1[C@@](N)(c1ccc(Cl)cc1)c1ccc2c(c1)c(-c1cccc(Cl)c1)cc(=O)n2C,active
18,O=C(C[C@@H]1CC[C@@H]2[C@H](COC[C@H](O)CN2C(=O)Nc2ccc(C(F)(F)F)cc2)O1)NCCc1ccncc1,inactive
19,CC(=O)c1c(C)nn(CC(=O)O)c1C,inactive
20,C[C@@H]1CCCCO[C@@H](CN(C)C(=O)C2CCCCC2)[C@@H](C)CN([C@H](C)CO)C(=O)c2cc(NC(=O)Nc3ccc(C(F)(F)F)cc3)ccc2O1,inactive
21,COc1ccc(CN(C)C[C@@H]2Oc3ccc(NS(C)(=O)=O)cc3CC(=O)N([C@@H](C)CO)C[C@H]2C)cc1,inactive
22,O=C(Nc1ccc(Br)cc1)c1ccc(N2C(=O)c3ccc(C(=O)Nc4ccc(Br)cc4)cc3C2=O)cc1,inactive
23,C[C@H]1O[C@@H](OC[C@H]2O[C@@H](OC[C@]3(C)[C@H]4CC[C@@]5(C)[C@H](CC[C@H]6C7=CC(C)(C)CC[C@]7(C(=O)O)CC[C@@]65C)[C@@]4(C)CC[C@@H]3O)[C@@H](O)[C@@H](O)[C@@H]2O)[C@@H](O)[C@@H](O)[C@@H]1O,inactive
